Results from PubChem BioAssay AID463173 (ICCB-Longwood Screening Facility, Harvard Medical School, 2010).
In all, about 52,000 compounds went through this assay and about 4,300 (8.3%) were called active. What follows is part of a selection rich in actives, with near analogues and random picks from the rest. Values without a mark were called inactive. Rule as the data show it: active = survival mostly below about 52% (no sharp cut-off); inactive = mostly above about 56%.

test system: DeltatarO mutant; test: growth inhibition of S. aureus wild type versus tarO mutant, primary screen, teichoic acid synthesis inhibitors, RN4220, OD600 (AID 463173); settings: OD600, 18 h, active compounds read low, screened at 18.75 µg/mL (by protocol)

Row | SMILES | survival
1 | Cc1cccc(N(C)S(=O)(=O)c2nnc(NC(=O)C3CCCCC3)s2)c1 | 72%
2 | CCc1ccc(NC(=O)c2cccc(N3CCCS3(=O)=O)c2)cc1 | 81%
3 | COc1ccc(CCNC(=O)CCn2c(=O)c3cccn3c3ccc(F)cc32)cc1OC | 45% (active)
4 | Cc1ccn2cc(-c3ccc(C)c(NS(=O)(=O)c4ccc(Cl)cc4)c3)nc2c1 | 43% (active)
5 | COc1ccccc1NC(=O)COc1ccc(-c2nn(C)c(=O)c3ccccc23)cc1 | 37% (active)
6 | CCCCOC(=O)c1ccc(NC(=O)Cc2coc3c(C)c(C)ccc23)cc1 | 79%
7 | CC(=O)N1CCCc2cc(S(=O)(=O)N3CCCCC3)ccc21 | 47% (active)
8 | CCOc1ccc2[nH]c(=O)c(CN(Cc3cccnc3)S(=O)(=O)c3ccccc3)cc2c1 | 86%
9 | CCC(Sc1nc2nccnc2c(=O)n1Cc1ccc(C)cc1)C(=O)NC1CCCCC1 (stereo unspecified) | 39% (active)
10 | O=C(NCc1cccc(Br)c1)c1cccn1-c1nnc(N2CCCCC2)s1 | 78%
11 | CCOC(=O)c1ccc(CN(Cc2ccc(F)cc2)S(=O)(=O)c2ccc(F)c(C(=O)Nc3ccc(Cl)cc3F)c2)cc1 | 79%
12 | CCCN1C(=O)C(Cc2nc3ccccc3c(=O)n2CC)c2cc(Br)ccc21 (stereo unspecified) | 34% (active)
13 | Cc1ccc(CNC(=O)C2CCN(C(=O)N3CC(C)Oc4ccc(Cl)cc43)CC2)cc1 (stereo unspecified) | 57%
14 | CCCCNC(=O)CSc1nc2n[nH]c(C)c2c(=N)n1-c1ccccc1CC | 89%
15 | Cc1ccc(NC(=O)C2CCCN2S(=O)(=O)c2ccc3c(c2)n(C)c(=O)c(=O)n3C)cc1C (stereo unspecified) | 115%
16 | Cc1cccc(OCC(=O)Nc2cccc(C(=O)OCc3cc(=O)n4c(C)csc4n3)c2)c1 | -5% (active)
17 | CCc1ccc(S(=O)(=O)NCc2ccc3c(c2)CCN3C(=O)c2ccc(C)cc2)cc1 | 71%
18 | O=C(Cn1c(C(=O)N2CCOCC2)cc2sccc21)c1ccccc1 | 99%
19 | COc1ccc(-c2nn3c(=O)cc(CN4CCN(C(=O)Nc5ccc(C)c(Cl)c5)CC4)nc3s2)cc1 | 78%
20 | Cc1ccc(C=N/C(=N\NC(=O)c2ccccc2)c2ccccc2)o1 | 94%
21 | O=C(Nc1ccccc1)c1ccncc1 | 97%
22 | Cc1ccc(C)c(N2CCN(C(=O)C3CCCN(S(=O)(=O)c4cccc5nonc45)C3)CC2)c1 (stereo unspecified) | 76%
23 | Cc1cc(C)c2oc(-c3cccc(NC(=O)c4cccc(F)c4)c3C)nc2c1 | 72%

Row | SMILES | survival
24 | Cc1ccc(CNC(=O)c2ccc3c(c2)c(C)c(C)n3Cc2ccc(Cl)cc2)o1 | 75%
25 | CC(=O)OC(COc1ccccc1)Cn1cnc2cc(C)c(C)cc21 (stereo unspecified) | 140%
26 | O=C(Cn1cnc2onc(-c3ccc(F)cc3)c2c1=O)Nc1ccc(F)c(Cl)c1 | 84%
27 | O=C(c1ccc2c(c1)N(Cc1cccc(F)c1)C(=O)c1ccccc1S2)N1CCCC1 | 88%
28 | COc1ccc(-c2noc(N3CCC(C(=O)N4CCN(c5ccccc5OC)CC4)CC3)n2)cc1 | 61%
29 | CCCN(C(=O)c1cc2c(=O)oc3ccccc3c2s1)c1ccc(CC)cc1 | 31% (active)
30 | O=C(Cn1cc(C(=O)C2CCCCC2)c2ccccc21)Nc1ccccc1Cl | 76%
31 | COc1cccc(-c2nc(SCC(=O)NC3CCCC3)c(-c3ccc(C)cc3)[nH]2)c1 | 107%
32 | CCN=C1Sc2nc3ccc(OCC)cc3cc2CN1CCOC | 104%
33 | O=C(NCCc1ccccc1)c1cnc2sc(N3CCOCC3)nn2c1=O | 100%
34 | CCc1cccc(NC(=O)CCNS(=O)(=O)c2cccc3nonc23)c1 | 97%
35 | O=C(NCCc1ccc(Cl)cc1)c1ccc2c(c1)N(Cc1c(F)cccc1Cl)C(=O)CS2 | 44% (active)
36 | COc1ccc(CNC(=O)Nc2ccc3c(c2)N(C)C(=O)c2ccccc2S3)cc1 | 112%
37 | CC(C)c1nn2c(=O)cc(COC(=O)CNC(=O)c3ccccc3Cl)nc2s1 | 125%
38 | O=C1CC(NC2CC2)C(=O)N1c1ccccc1 (stereo unspecified) | 93%
39 | CCCS(=O)(=O)N1CC(=O)N(c2ccccc2C)C(C)(C(=O)NC2CCCCC2)C1 (stereo unspecified) | 75%
40 | CCC1Oc2ccccc2N(CC(=O)NCc2ccc(C)cc2)C1=O (stereo unspecified) | 78%
41 | Cc1ccc(NC(=O)Cn2ncn3c(cc4ccccc43)c2=O)cc1C | 73%
42 | Cc1cccc(-c2noc(-c3cccnc3NCc3ccco3)n2)c1 | 44% (active)
43 | Cc1oc(-c2ccccc2)nc1C(=O)O | 72%
44 | O=C(CSc1ncc2c(n1)-c1ccccc1N(Cc1ccc(Cl)cc1)S2(=O)=O)c1ccccc1 | 144%
45 | CCOC(=O)c1cnc2ccc(C(=O)OC)cc2c1Nc1ccccc1CC | -3% (active)
46 | O=C(CNCc1ccco1)Nc1cccc(OC(F)(F)F)c1 | 99%

Row | SMILES | survival
47 | Cc1cccc(C(=O)n2nc(-c3ccco3)nc2NCc2ccccc2)c1 | 63%
48 | Cc1ccc(-c2nc3c(c(SCC(=O)N(C)c4ccccc4)n2)Cc2c(CO)cnc(C)c2O3)cc1 | 64%
49 | O=C(CSc1nc2c([nH]c3ccccc32)c(=O)n1-c1ccccc1)c1ccc(Cl)cc1 | 92%
50 | O=C(Nc1nc2nc(-c3ccccc3)cc(=O)n2[nH]1)c1ccc(Cl)cc1 | 65%
51 | COc1ccc2c(c1)c1c(c(=O)n(-c3cccc(C)c3)c(=O)n1Cc1cccc(Cl)c1)n2C | 84%
52 | Cc1ccc(NC(=O)Nc2ccc3snnc3c2)cc1C | 66%
53 | Cc1ccc(NC(=O)Nc2ccc3nc(N4CCN(C)CC4)cc(C)c3c2)cc1F | 96%
54 | Nc1nc(Nc2ccccc2F)sc1C(=O)c1ccc(Cl)cc1 | 2% (active)
55 | COc1ccccc1CNC(=O)CSc1ncc2c(n1)-c1cc(Cl)ccc1N(Cc1ccccc1)S2(=O)=O | 80%
56 | COc1cccc(CNC(=O)c2cc(-c3cccc(OC)c3)n[nH]2)c1 | 71%
57 | Cc1sc2nc(CN(C(=O)c3cccs3)C3CCCC3)[nH]c(=O)c2c1C | 80%
58 | COc1ccc(NC(=O)CSc2nc3ccccc3[nH]2)cc1 | 70%
59 | Cc1ccn2c(Nc3ccc4c(c3)OCO4)c(-c3ccc(C)o3)nc2c1 | 81%
60 | CCOc1ccccc1NC(=O)NCCn1c(=O)oc2ccc(C)cc21 | 71%
61 | COc1ccccc1CNC(=O)CCn1c(=O)c2ccccc2n(CC(=O)Nc2ccc(C)cc2Cl)c1=O | 77%
62 | COc1ccc(OC)c(NC(=O)Cn2nc3c(cc2=O)CCCC3)c1 | 57%
63 | Cc1cccc(OCCSc2nc3ccccc3n2CC(=O)N2CCCCC2)c1C | 28% (active)
64 | CCOC(=O)c1cnn(-c2ccc(C(=O)Nc3cccc(C(C)=O)c3)cc2)c1N | 55%
65 | Cc1cc(OCC(=O)N(Cc2ccc(N(C)C)cc2)C2CCS(=O)(=O)C2)cc(C)c1Cl (stereo unspecified) | 97%
66 | Cc1ccc2c(c1)N(CCC(=O)NCc1ccc(F)cc1)C(=O)CO2 | 62%
67 | COc1ccc(-c2cn(-c3ccc(C)cc3)c(S(=O)(=O)CC(=O)Nc3ccc(F)cc3)n2)cc1 | 150%
68 | CCN1CCN(C(c2cccc(F)c2)c2c(O)cc(C)n(CCOC)c2=O)CC1 (stereo unspecified) | 73%
69 | CC1=C(C(=O)Nc2ccccc2)C(c2cccc(Cl)c2)n2nc(SCC(=O)c3ccc(C)cc3)nc2N1 (stereo unspecified) | 52% (active)

Row | SMILES | survival
70 | COc1ccc(CNC(=O)CCc2c(C)c3cc4c(C)c(C)oc4cc3oc2=O)cc1OC | 104%
71 | COc1ccc(Cn2cc(S(=O)(=O)c3ccc(Cl)cc3)c(=O)c3cc4c(cc32)OCO4)cc1 | 58%
72 | COc1ccc(-c2nnc(SCC(=O)Nc3ccc(Cl)cc3)s2)cc1 | 84%
73 | COC(=O)C1=C(N)OC2=C(C(=O)CCC2)C1c1ccc(OC)cc1 (stereo unspecified) | 102%
74 | Cc1ccc(N2CC(NC(=O)c3cccc(Cl)c3)CC2=O)cc1C (stereo unspecified) | 75%
75 | COC(=O)c1c(NC(=O)C2c3ccccc3Oc3ccccc32)sc2c1CCC(C)C2 (stereo unspecified) | 56%
76 | COc1ccc(-n2nc3cc(C)c(NC(=O)c4ccc(C)cc4C)cc3n2)cc1Cl | 83%
77 | COc1ccc(OCc2ccc(-c3nc(C#N)c(N4CCCCC4)o3)o2)cc1 | 42% (active)
78 | CCCOc1ccc(C2c3c(oc4ccccc4c3=O)C(=O)N2c2nc(C)c(C(=O)OCC)s2)cc1 (stereo unspecified) | 60%
79 | COc1ccc(-c2nc3ccccc3o2)cc1NC(=O)c1ccc(N2CCC(C)CC2)c([N+](=O)[O-])c1 | 66%
80 | O=C(NCCC1=CCCCC1)C1CCN(C(=O)N2CCOc3ccccc32)CC1 | 72%
81 | Cc1ccc(NC(=O)c2cc(S(=O)(=O)NCCc3ccc(Cl)cc3)ccc2F)cc1 | 80%
82 | COc1ccc2cc3cc(C(=O)NCc4ccc(C)cc4)oc3nc2c1 | 83%
83 | Cc1nc(CC(=O)Nc2ccc(C(N)=O)cc2)cs1 | 49%
84 | COc1cccc(C(=O)Nc2ccccc2C(=O)OCc2cc(=O)n3c4c(sc3n2)CCCC4)c1 | 57%
85 | COCCn1c(C)cc(O)c(C(c2ccc(OC)cc2)N2CCCCC2)c1=O (stereo unspecified) | 83%
86 | c1ccc(-c2noc(-c3cccnc3NCc3ccco3)n2)cc1 | 60% (active)
87 | COc1ccc(CC(=O)NCc2ccc3c(c2)CCN3C(=O)c2ccc(C)cc2)cc1OC | 99%
88 | Cc1ccc(C(=O)C2=C(O)C(=O)N(CCc3ccccc3)C2c2ccncc2)o1 (stereo unspecified) | 103%
89 | CC(C)c1ccc(C2Sc3ccccc3NC3=C2C(=O)c2ccccc23)cc1 (stereo unspecified) | 85%
90 | Cc1oc2c(cc(NS(=O)(=O)c3ccc(Cl)cc3)c3ccccc32)c1C(=O)OCc1ccccc1 | 52%
91 | CC(C)c1ccc(NC2=NCC(=O)N2Cc2ccccc2)cc1 | 87%
